Reference: the supplement of paper PMC10849652
The full data set covers some 7,900 targets. This sample favours those with a hit. About 0.6% of all pairs of compound and target were hits.

Legend:
Assay in all cases: log2 fold change, soluble protein after heating vs DMSO (PISA); higher = thermal stabilisation; K562 cells, 10 uM, 30 min; active = over 0.2 and 3.5 SD of the protein, either way, in both replicates (recomputed)
[1] = compound: CC[C@@H]1C(=O)N(C)c2cnc(Nc3ccc(C(=O)NC4CCN(C)CC4)cc3OC)nc2N1C1CCCC1
In short: (§1)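 For each measurement, 10 μM compound was applied for 30 min to K562 cells at 2×10^6 cells/mL. Aliquots were heated for 3 min across 48°C-58°C, pooled, and extracted in PBS with 0.5% NP-40 at 4°C; the supernatant after 21,000xg for 90 min was soluble protein. This was quantified by TMTpro 16plex LC-MS/MS with channel sums equalised, and thermal stability was reported relative to control samples from duplicates, on a log2 fold-change scale.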

volasertib = compound: CC[C@@H]1C(=O)N(C)c2cnc(Nc3ccc(C(=O)N[C@H]4CC[C@H](N5CCN(CC6CC6)CC5)CC4)cc3OC)nc2N1C(C)C [volasertib]
In short: as §1

[2] = compound: CC[C@H](C)N1C=C(C2=C(C=C(C=C21)C3=CN=C(C=C3)N4CCNCC4)C(=O)NCC5=C(C=C(NC5=O)C)C)C
In short: as §1

epoxomicin = compound: CC[C@H](C)[C@@H](C(=O)N[C@@H]([C@@H](C)O)C(=O)N[C@@H](CC(C)C)C(=O)[C@]1(CO1)C)NC(=O)[C@H]([C@@H](C)CC)N(C)C(=O)C [epoxomicin]
In short: as §1

[3] = compound: CCn1c(C(=O)N(C2CC2)C2CC2)cc2c3c(ncn3C)c(Nc3cc(C)n(C)n3)nc21
In short: as §1

[4] = compound: CCn1cc(-c2ccnc3[nH]c(-c4cccc(CN(C)C)c4)cc23)c(-c2ccc(NC(=O)N(C)C)cc2)n1
In short: as §1

[5] = compound: CN(C)CC(=O)Nc1ccc2[nH]c(=O)c3ccccc3c2c1
In short: as §1

rosiglitazone = compound: CN(CCOC1=CC=C(C=C1)C[C@H]2C(=O)NC(=O)S2)C3=CC=CC=N3 (racemic) [rosiglitazone]
In short: as §1

[6] = compound: CN1C2=C(C3=C1C(=O)N(N=C3)CC4=CC(=CC=C4)N)SC(=C2)S(=O)C
In short: as §1

[7] = compound: CN1CCC(CNc2ccc3ncc(-c4cccc(OC(F)(F)F)c4)n3n2)CC1
In short: as §1

saracatinib = compound: CN1CCN(CCOc2cc(OC3CCOCC3)c3c(Nc4c(Cl)ccc5c4OCO5)ncnc3c2)CC1 [saracatinib]
In short: as §1

sotrastaurin = compound: CN1CCN(c2nc(C3=C(c4c[nH]c5ccccc45)C(=O)NC3=O)c3ccccc3n2)CC1 [sotrastaurin]
In short: as §1

alvocidib = compound: CN1CC[C@H](c2c(O)cc(O)c3c(=O)cc(-c4ccccc4Cl)oc23)[C@H](O)C1 [alvocidib]
In short: as §1

Tubastatin A = compound: CN1CCc2c(c3ccccc3n2Cc2ccc(C(=O)NO)cc2)C1 [Tubastatin A]
In short: as §1

[8] = compound: CNC(=O)C1=CC=CC=C1NC2=NC(=NC=C2Cl)NC3=C(C=C(C=C3)N4CCOCC4)OC
In short: as §1

defactinib = compound: CNC(=O)c1ccc(Nc2ncc(C(F)(F)F)c(NCc3nccnc3N(C)S(C)(=O)=O)n2)cc1 [defactinib]
In short: as §1

rucaparib = compound: CNCc1ccc(-c2[nH]c3cc(F)cc4c3c2CCNC4=O)cc1 [rucaparib]
In short: as §1

[9] = compound: CNc1nc(-c2ccc3c(N)n[nH]c3c2)cc(N2C[C@@H](C(=O)NC3CCCCC3)CC[C@H]2C)n1
In short: as §1

encorafenib = compound: COC(=O)N[C@@H](C)CNc1nccc(-c2cn(C(C)C)nc2-c2cc(Cl)cc(NS(C)(=O)=O)c2F)n1 [encorafenib]
In short: as §1

[10] = compound: COC(=O)[C@H](CCSC)NC(=O)C1=C(C=C(C=C1)NC[C@H](CS)N)C2=CC=CC=C2
In short: as §1

Measured: log2 fold change

TAOK1 (UniProt Q7L7X3)
UniProt Q7L7X3, sequence (Q7L7X3 whole entry, looked up): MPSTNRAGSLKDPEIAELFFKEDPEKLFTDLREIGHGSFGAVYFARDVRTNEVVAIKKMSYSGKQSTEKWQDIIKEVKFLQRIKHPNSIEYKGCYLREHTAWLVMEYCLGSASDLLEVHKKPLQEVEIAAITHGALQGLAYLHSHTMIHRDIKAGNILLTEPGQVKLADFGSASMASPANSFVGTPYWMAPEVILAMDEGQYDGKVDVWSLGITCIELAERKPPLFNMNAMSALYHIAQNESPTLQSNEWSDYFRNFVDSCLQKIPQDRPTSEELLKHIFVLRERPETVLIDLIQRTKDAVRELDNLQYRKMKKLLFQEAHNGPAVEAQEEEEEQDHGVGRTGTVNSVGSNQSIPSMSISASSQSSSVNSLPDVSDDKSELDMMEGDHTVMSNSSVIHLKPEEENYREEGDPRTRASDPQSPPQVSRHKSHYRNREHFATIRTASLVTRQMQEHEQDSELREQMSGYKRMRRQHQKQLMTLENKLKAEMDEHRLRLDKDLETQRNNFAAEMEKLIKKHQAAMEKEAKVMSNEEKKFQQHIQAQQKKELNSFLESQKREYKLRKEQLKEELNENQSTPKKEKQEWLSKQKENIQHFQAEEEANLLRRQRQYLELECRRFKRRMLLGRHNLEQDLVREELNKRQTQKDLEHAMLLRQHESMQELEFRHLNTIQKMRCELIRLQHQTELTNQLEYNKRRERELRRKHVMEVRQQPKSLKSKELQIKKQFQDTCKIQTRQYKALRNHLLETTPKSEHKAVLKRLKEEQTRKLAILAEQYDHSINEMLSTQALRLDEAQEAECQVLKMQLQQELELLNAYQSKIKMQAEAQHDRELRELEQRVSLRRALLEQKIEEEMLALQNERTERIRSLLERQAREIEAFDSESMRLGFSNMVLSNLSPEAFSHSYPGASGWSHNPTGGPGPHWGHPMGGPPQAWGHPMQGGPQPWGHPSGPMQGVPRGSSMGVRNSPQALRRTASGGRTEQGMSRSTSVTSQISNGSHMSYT
active: [7] -0.262
inactive: [1] 0.03 | volasertib -0.019 | [2] 0.029 | epoxomicin -0.02 | [3] -0.008 | [4] -0.024 | [5] 0 | rosiglitazone 0.032 | [6] 0.017 | saracatinib 0.002 | sotrastaurin -0.013 | alvocidib -0.077 | Tubastatin A 0.032 | [8] -0.002 | defactinib -0.142 | rucaparib 0.032 | [9] 0.053 | encorafenib -0.061 | [10] -0.018

TAMM41 isoform 3 (UniProt Q96BW9)
UniProt Q96BW9, sequence (Q96BW9 whole entry, looked up): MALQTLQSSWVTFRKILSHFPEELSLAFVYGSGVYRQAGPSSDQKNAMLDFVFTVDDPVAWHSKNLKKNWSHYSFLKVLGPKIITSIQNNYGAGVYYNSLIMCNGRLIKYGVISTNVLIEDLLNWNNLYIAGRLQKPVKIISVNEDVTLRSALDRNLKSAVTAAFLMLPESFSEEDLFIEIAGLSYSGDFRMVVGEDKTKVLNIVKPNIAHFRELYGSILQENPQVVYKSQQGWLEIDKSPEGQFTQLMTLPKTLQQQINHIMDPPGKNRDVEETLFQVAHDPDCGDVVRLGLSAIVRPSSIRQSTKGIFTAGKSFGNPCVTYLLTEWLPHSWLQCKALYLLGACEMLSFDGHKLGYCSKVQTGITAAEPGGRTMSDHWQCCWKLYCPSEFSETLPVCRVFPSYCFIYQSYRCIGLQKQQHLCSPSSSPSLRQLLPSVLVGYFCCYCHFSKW
active: volasertib -0.312 | [7] -0.362
inactive: [1] -0.209 | [2] -0.004 | epoxomicin 0.02 | [3] -0.02 | [4] 0.022 | [5] 0.013 | rosiglitazone 0.005 | [6] -0.052 | saracatinib -0.009 | sotrastaurin -0.003 | alvocidib 0.027 | Tubastatin A -0.043 | [8] -0.037 | defactinib 0.015 | rucaparib 0.036 | [9] -0.006 | encorafenib 0.01 | [10] -0.007

TANK (UniProt Q92844)
UniProt Q92844, sequence (Q92844 whole entry, looked up): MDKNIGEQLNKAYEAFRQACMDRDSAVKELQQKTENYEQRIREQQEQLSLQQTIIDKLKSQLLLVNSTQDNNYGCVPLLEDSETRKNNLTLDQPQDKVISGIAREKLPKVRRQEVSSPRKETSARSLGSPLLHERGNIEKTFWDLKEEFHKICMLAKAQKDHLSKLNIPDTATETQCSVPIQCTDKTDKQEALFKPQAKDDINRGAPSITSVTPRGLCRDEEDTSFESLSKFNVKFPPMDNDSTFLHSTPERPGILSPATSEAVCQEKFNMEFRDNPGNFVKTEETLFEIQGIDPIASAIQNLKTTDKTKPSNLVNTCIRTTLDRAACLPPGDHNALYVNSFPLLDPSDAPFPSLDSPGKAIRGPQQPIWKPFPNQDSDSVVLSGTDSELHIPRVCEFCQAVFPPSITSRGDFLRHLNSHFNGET
inactive: [1] 0.057 | volasertib -0.105 | [2] -0.064 | epoxomicin -0.021 | [3] -0.074 | [4] 0.074 | [5] -0.012 | rosiglitazone -0.012 | [6] -0.117 | [7] -0.072 | saracatinib 0.118 | sotrastaurin 0.033 | alvocidib 0.081 | Tubastatin A 0.03 | [8] 0.236 | defactinib 0.045 | rucaparib -0.016 | [9] 0.052 | encorafenib 0.064 | [10] -0.03

TK1 (UniProt P04183)
UniProt P04183, sequence (P04183 whole entry, looked up): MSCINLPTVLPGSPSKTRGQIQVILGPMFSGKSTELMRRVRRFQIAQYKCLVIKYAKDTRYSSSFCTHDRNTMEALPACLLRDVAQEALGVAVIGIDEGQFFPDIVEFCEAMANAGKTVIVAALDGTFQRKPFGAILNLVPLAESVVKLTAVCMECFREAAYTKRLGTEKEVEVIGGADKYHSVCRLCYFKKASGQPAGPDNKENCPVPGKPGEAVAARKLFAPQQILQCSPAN
inactive: [1] 0.039 | volasertib 0.062 | [2] -0.039 | epoxomicin 0.084 | [3] -0.015 | [4] 0.001 | [5] -0.009 | rosiglitazone 0 | [6] -0.075 | [7] -0.046 | saracatinib 0.067 | sotrastaurin 0.036 | alvocidib -0.028 | Tubastatin A 0.034 | [8] -0.013 | defactinib -0.021 | rucaparib -0.015 | [9] -0.003 | encorafenib -0.005 | [10] 0.024

SPTBN4 (UniProt Q9H254)
inactive: [1] 0.051 | volasertib -0.293 | [2] -0.025 | epoxomicin -0.018 | [3] -0.065 | [4] -0.1 | [5] 0.171 | rosiglitazone 0.017 | [6] 0.011 | [7] 0.153 | saracatinib -0.056 | sotrastaurin 0.009 | alvocidib 0.095 | Tubastatin A -0.005 | [8] -0.284 | defactinib 0.039 | rucaparib 0.059 | [9] -0.035 | encorafenib -0.076 | [10] -0.002

TM9SF4 (UniProt Q92544)
UniProt Q92544, sequence (Q92544 whole entry, looked up): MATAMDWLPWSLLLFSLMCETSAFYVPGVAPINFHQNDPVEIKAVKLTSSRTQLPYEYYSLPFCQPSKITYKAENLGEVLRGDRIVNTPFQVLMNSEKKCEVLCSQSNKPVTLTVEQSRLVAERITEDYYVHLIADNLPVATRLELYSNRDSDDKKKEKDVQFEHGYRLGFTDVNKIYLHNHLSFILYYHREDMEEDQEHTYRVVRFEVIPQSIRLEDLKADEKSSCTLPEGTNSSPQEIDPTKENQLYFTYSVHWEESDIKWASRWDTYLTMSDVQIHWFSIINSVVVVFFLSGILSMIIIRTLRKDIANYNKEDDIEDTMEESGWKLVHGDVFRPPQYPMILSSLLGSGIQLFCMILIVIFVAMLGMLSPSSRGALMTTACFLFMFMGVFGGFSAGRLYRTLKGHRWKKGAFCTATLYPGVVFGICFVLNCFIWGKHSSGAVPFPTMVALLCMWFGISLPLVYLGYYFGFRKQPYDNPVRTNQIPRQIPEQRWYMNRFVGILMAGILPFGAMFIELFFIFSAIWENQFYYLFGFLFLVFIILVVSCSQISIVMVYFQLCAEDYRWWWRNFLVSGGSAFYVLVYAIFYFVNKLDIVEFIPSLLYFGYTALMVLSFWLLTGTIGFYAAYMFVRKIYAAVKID
inactive: [1] -0.225 | [2] 0.024 | epoxomicin -0.055 | [3] 0.035 | [4] 0.052 | [5] 0.001 | rosiglitazone 0.082 | [6] -0.05 | [7] -0.084 | saracatinib -0.028 | sotrastaurin 0.017 | alvocidib -0.008 | Tubastatin A -0.015 | [8] 0.013 | defactinib 0.037 | rucaparib 0.043 | [9] -0.046 | encorafenib 0.039 | [10] -0.03
active: volasertib -0.484

SUPT5H (UniProt O00267)
active: volasertib -0.224
inactive: [1] -0.018 | [2] 0.084 | epoxomicin 0.062 | [3] -0.054 | [4] -0.065 | [5] 0.056 | rosiglitazone 0.057 | [6] -0.056 | [7] -0.117 | saracatinib -0.01 | sotrastaurin -0.021 | alvocidib -0.075 | Tubastatin A 0.007 | [8] -0.004 | defactinib -0.126 | rucaparib -0.062 | [9] 0.039 | encorafenib 0.076 | [10] -0.017

TIMM10 (UniProt P62072)
UniProt P62072, sequence (P62072 whole entry, looked up): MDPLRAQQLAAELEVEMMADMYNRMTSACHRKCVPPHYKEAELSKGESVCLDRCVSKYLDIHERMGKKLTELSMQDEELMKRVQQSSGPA
inactive: [1] 0.029 | volasertib 0.052 | [2] -0.023 | epoxomicin 0.032 | [3] 0.059 | [4] 0.006 | [5] -0.046 | rosiglitazone -0.007 | [6] -0.074 | [7] 0.14 | saracatinib -0.058 | sotrastaurin 0.018 | alvocidib 0.08 | Tubastatin A -0.027 | [8] -0.015 | defactinib -0.073 | rucaparib -0.062 | [9] 0.039 | encorafenib -0.013 | [10] 0.002

SLC25A36 (UniProt Q96CQ1)
UniProt Q96CQ1, sequence (Q96CQ1 whole entry, looked up): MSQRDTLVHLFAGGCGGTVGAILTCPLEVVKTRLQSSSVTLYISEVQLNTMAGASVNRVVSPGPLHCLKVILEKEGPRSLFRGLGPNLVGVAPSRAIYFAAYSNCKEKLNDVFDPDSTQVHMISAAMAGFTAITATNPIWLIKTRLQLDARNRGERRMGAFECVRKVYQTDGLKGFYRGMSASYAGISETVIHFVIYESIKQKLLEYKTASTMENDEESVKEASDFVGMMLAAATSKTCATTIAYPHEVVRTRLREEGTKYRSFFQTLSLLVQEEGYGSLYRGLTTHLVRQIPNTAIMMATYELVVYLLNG
inactive: [1] -0.133 | volasertib 0.059 | [2] 0.045 | epoxomicin 0.026 | [3] -0.002 | [4] -0.135 | [5] -0.217 | rosiglitazone -0.073 | [6] 0.02 | [7] 0.046 | saracatinib 0.233 | sotrastaurin -0.057 | alvocidib -0.018 | Tubastatin A -0.027 | [8] 0.013 | defactinib 0.011 | rucaparib 0.066 | [9] 0.016 | encorafenib -0.055 | [10] 0.162
